Assay outcomes deposited in PubChem by National Center for Advancing Translational Sciences (NCATS).
POLI inh = qHTS for Inhibitors of Polymerase Iota; DNA polymerase iota (Homo sapiens), Q9UNA4; Pol iota fluorescent replication assay, 10 min; Potency, µM (titrated, usually from 115 µM), actives largely listed as inhibitors; 390,000 compounds, 1% hits; AID 588590, 2011
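Fluorescent replication assay read twice, at 0 min and 10 min after adding 50 nM (final) substrate. Enzyme (10 nM) and compounds were first incubated 15 min at room temperature; enzyme-free buffer wells were negative controls.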
WRN inhibitor = qHTS for Inhibitors of WRN Helicase. Bifunctional 3'-5' exonuclease/ATP-dependent helicase WRN (Homo sapiens), Q14191. WRN helicase unwinding, fluorescent forked duplex, kinetic. 360,000 compounds, 0.46% hits. Potency, µM (doses to about 114 µM), most hits filed as inhibitors; further: nearly all actives have a fitted effect of over 55% in size
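WRN at 20 nM final was preincubated with compound for 15 min at room temperature; reaction started with 100 nM forked duplex oligonucleotide carrying fluorophore and quencher plus 2 mM ATP (final). Unwinding followed kinetically by red fluorescence (ex 525/em 598 nm).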
POLH inh = qHTS for Inhibitors of Polymerase Eta; Potency, µM (highest dose often 114 µM), usual class: inhibitors; DNA polymerase eta (Homo sapiens), Q9Y253; 390,000 compounds, 1.2% hits; recombinant Pol eta, fluorescent DNA replication assay
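Pol eta at 10 nM preincubated with compounds 15 min at room temperature; reaction started with fluorescent substrate (50 nM final) and read kinetically at 0 and 10 min.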
POLB inh = qHTS Assay for Inhibitors of DNA Polymerase Beta; P06746; Pol beta primer extension/strand displacement, fluorescence kinetic; Potency, µM (top dose mostly 114 µM), most hits filed as inhibitors; 340,000 compounds, 1.3% hits; AID 485314, 2010
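Kinetic readout of DNA synthesis with strand displacement by Pol beta. Compound and 10 nM enzyme sit 15 min at room temperature; 50 nM substrate starts the reaction, read immediately and at 10 min.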
PI5P4Ka inh = qHTS for Inhibitors of phosphatidylinositol 5-phosphate 4-kinase (PI5P4K); Phosphatidylinositol 5-phosphate 4-kinase type-2 alpha (Homo sapiens), P48426; PI5P4Kalpha enzyme, ADP-Glo luminescence, 60 min; active compounds read low; max response, %; 330,000 compounds, 1.2% hits; active means max response of -50% or lower; inconclusive means between -30% and -50%; inactive means -30% or higher; further: value at the top dose of about 77 µM
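Luminescence from ADP-Glo served as readout of PI5P4Kalpha activity in a qHTS format. Reaction: enzyme, substrate, compound, ATP at 5 microM final, 60 min at RT.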
POLK inh = qHTS for Inhibitors of Polymerase Kappa | DNA polymerase kappa (Homo sapiens), Q9UBT6 | purified Pol kappa, fluorescent DNA synthesis assay, 10 min | Potency, µM (highest dose often 107 µM), usual class: inhibitors | 400,000 compounds, 0.53% hits | AID 588579, 2011
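Enzyme at 10 nM met test compounds for 15 min at room temperature. Substrate addition (50 nM final) began the reaction, which was monitored by fluorescence at 0 and 10 min.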
A number is an active result; [ ] = another dose, or the depositor's remark. Compounds with a hit are over-represented: about 2.8% of the library has one in this group of screens. Unless noted, the call rests on the fitted dose curve; in most records, active means well fitted curve in the direction sought with a large enough effect; inconclusive means small, poorly fitted or top-dose-only effect, or another doubt; inactive means no such curve, though single readings can be large; an effect the other way counts as inactive or inconclusive.

How did CCOc1ccc(NC(=O)CSc2nc(-c3ccc(OC)cc3)nc3c2Cc2c(CO)cnc(C)c2O3)cc1 do in these assays?
POLI inh: inconclusive; POLH inh: inactive; POLB inh: 39.8µM; POLK inh: inactive

What do the screens show for `COc1ccc(CCNC(=O)c2cc3c(=O)n4ccccc4nc3n(Cc3ccco3)c2=N)cc1OC`?
POLI inh: inactive; WRN inhibitor: inactive; POLH inh: inconclusive; POLB inh: inactive; PI5P4Ka inh: inactive; POLK inh: inactive

What do the screens show for `Cc1cc(C)cc(OCC(=O)N(Cc2ccco2)Cc2ccccc2Cl)c1`?
POLI inh: inactive; POLB inh: inactive; POLK inh: inactive

How did COc1cc2c(NC3CCN(C)CC3)nc(N3CCN(C)CC3)nc2cc1OCCCN(C)C do in these assays?
POLI inh: inconclusive; POLK inh: inactive

How did COc1cc(Nc2ncc3c(n2)CCN(Cc2cc(Br)cs2)C3)cc(OC)c1 do in these assays?
POLI inh: inactive; POLB inh: inactive; POLK inh: inactive

Results for CCCC[C@]12Cc3cc(C#N)ccc3C(O1)c1c(c3cc(F)ccc3oc1=O)O2 ?
POLB inh: inactive[22.9 µM]

How did CCC(C)NC(=O)c1cc2cc3ccc(OC)cc3nc2s1 (centres undefined) do in these assays?
POLI inh: inactive; WRN inhibitor: inactive; POLH inh: inconclusive; POLB inh: 50µM; POLK inh: inconclusive

What do the screens show for `COc1ccc(C2=C(C)C(N3CCC(C(=O)Nc4ccccc4F)CC3)=NS2(=O)=O)cc1`?
POLI inh: inconclusive; POLB inh: 22µM; POLK inh: inactive

How did CCOc1ccc(CNC(=O)CCCn2nc(C)c3sc4ccccc4c3c2=O)cc1 do in these assays?
POLI inh: 89.1µM; POLH inh: inactive; POLB inh: inactive; POLK inh: inactive

Results for COc1ccc(S(=O)(=O)N2CN(Cc3ccco3)c3nc4ccccc4nc32)cc1 ?
POLI inh: inconclusive; WRN inhibitor: 56µM; POLH inh: 79µM; POLB inh: inactive; POLK inh: inactive

What do the screens show for `O=C1c2ccccc2C(=O)N1c1cccc(-c2csc(Nc3ccc4c(c3)OCO4)n2)c1`?
POLB inh: 28µM

What do the screens show for `c1ccc2c(-c3cncc4ccccc34)cncc2c1`?
POLI inh: inactive; WRN inhibitor: inactive; POLH inh: inactive; PI5P4Ka inh: -73; POLK inh: inactive

How did O=C(O)c1ccc(CN2C(=O)c3cccc4c([N+](=O)[O-])ccc(c34)C2=O)cc1 do in these assays?
POLI inh: inconclusive; WRN inhibitor: inactive; POLH inh: 22µM; POLB inh: inconclusive; PI5P4Ka inh: inactive; POLK inh: inactive

Results for NC(=O)c1ccc(NC(=O)CCc2nc3sc4c(c3c(=O)[nH]2)CCCC4)cc1 ?
POLI inh: inconclusive; WRN inhibitor: inactive; POLH inh: inconclusive; PI5P4Ka inh: inactive; POLK inh: inactive

Results for O=C(NC(CO)(CO)CO)c1coc(=O)c(Br)c1 ?
POLI inh: inactive; WRN inhibitor: inactive; POLH inh: inactive; POLB inh: inactive; POLK inh: inactive

How did CCOc1ccc(CCNC(=O)Cn2c(=O)c3cccn3c3cccnc32)cc1 do in these assays?
POLI inh: inactive; WRN inhibitor: inactive; POLH inh: inactive; POLB inh: 100µM; PI5P4Ka inh: inactive; POLK inh: inactive

What do the screens show for `CC(C)(C)n1ncc2c(=O)n(Cc3cc(C(F)(F)F)ccc3Cl)cnc21`?
POLI inh: inactive; POLK inh: inactive

What do the screens show for `CC(NC(=O)c1ccc(Cl)s1)C1CCCO1` (centres undefined)?
POLI inh: inactive; WRN inhibitor: inactive; POLH inh: inactive; POLB inh: inactive; POLK inh: inactive

How did O=C(COC(=O)/C=C/c1cccc(F)c1)Nc1ccc(Cl)cn1 do in these assays?
POLI inh: inactive; WRN inhibitor: inactive; POLH inh: inactive; POLB inh: inactive; PI5P4Ka inh: inactive; POLK inh: inactive

Results for COc1cc(NC(=O)CN2C(=O)c3ccccc3Sc3ccc(C(=O)N4CCCC4)cc32)cc(OC)c1 ?
POLI inh: inconclusive; POLH inh: inconclusive; POLB inh: inconclusive; POLK inh: inactive

Results for CCCCC(C)/C=C(C)/C=C(\C)C(=O)NC1=CC(O)(/C=C/C=C/C=C/C(=O)NC2=C(O)CCC2=O)C2OC2C1=O (centres undefined) ?
POLK inh: 27µM

What do the screens show for `Cc1ccc(/C=N/NS(=O)(=O)c2ccc([N+](=O)[O-])cc2)o1`?
POLI inh: inactive; WRN inhibitor: inactive; POLH inh: inactive; POLB inh: inactive; PI5P4Ka inh: inactive; POLK inh: inactive

How did CCCC(=O)N1c2ccccc2-c2nnc(SC)nc2OC1c1sccc1C (centres undefined) do in these assays?
POLI inh: inactive; POLH inh: inactive; POLB inh: inactive; POLK inh: inactive

How did Cc1ccc(Cl)cc1N1CCN(C(=O)CSc2ccsc2[N+](=O)[O-])CC1 do in these assays?
POLI inh: inconclusive; WRN inhibitor: inactive; POLH inh: 22µM; POLB inh: 20µM; PI5P4Ka inh: inconclusive; POLK inh: inactive

What do the screens show for `O=c1cc(-c2ccccc2)nc2cc(-c3ccco3)[nH]n12`?
POLI inh: inactive; WRN inhibitor: inactive; POLH inh: inactive; POLB inh: 50µM; PI5P4Ka inh: inactive; POLK inh: inactive

How did O=C(CCN1CCN(c2ccccc2)CC1)N/N=C/c1ccc([N+](=O)[O-])o1 do in these assays?
POLI inh: inconclusive; WRN inhibitor: inactive; POLH inh: inconclusive; POLB inh: 71µM; PI5P4Ka inh: inactive; POLK inh: inactive

What do the screens show for `CCc1ccc(NC(=O)CSc2nc(-c3ccc(C)cc3)nc3c2Cc2c(CO)cnc(C)c2O3)cc1`?
POLI inh: inconclusive; POLH inh: inconclusive; POLB inh: 50.1µM; POLK inh: inactive

Results for COc1ccccc1NC(=O)CCNS(=O)(=O)c1ccc2[nH]c(=O)oc2c1 ?
POLI inh: inconclusive; WRN inhibitor: inactive; POLH inh: 25.1µM; POLB inh: inactive; PI5P4Ka inh: inactive; POLK inh: inconclusive

What do the screens show for `O=Cc1ccc(-c2ccccc2OC(F)(F)F)o1`?
POLI inh: inactive; WRN inhibitor: inactive; POLH inh: inactive; POLB inh: inactive; PI5P4Ka inh: inactive; POLK inh: inactive

What do the screens show for `Cc1cccc(C(=O)Nc2cccc(C(=O)OCc3cc(=O)n4c5c(sc4n3)CCCC5)c2)c1`?
POLI inh: inactive; POLH inh: inactive; POLB inh: inactive; POLK inh: inactive

What do the screens show for `CCOC(=O)c1nc2sc3c(c2c(=O)[nH]1)CCCC3`?
POLI inh: inactive; WRN inhibitor: inactive; POLH inh: inactive; POLB inh: inactive; PI5P4Ka inh: inactive; POLK inh: inactive

How did Cc1ccc2c(c1)c(=O)c1ccccc1n2CCCC(=O)Nc1cc(Cl)ccc1C do in these assays?
POLI inh: inactive; POLH inh: 79µM; POLB inh: inconclusive; POLK inh: inactive

What do the screens show for `CCN(CC)S(=O)(=O)c1cc(NC(=O)Cn2ncc(Cl)c(Cl)c2=O)ccc1C`?
POLI inh: 25µM; WRN inhibitor: inactive; POLH inh: 35µM; POLB inh: 28µM; PI5P4Ka inh: -83; POLK inh: 71µM
